Bioassay records (PubChem BioAssay)
In the library only some 11% were active in any assay of this set; here they are far more common.
ALDH1A1 inh = blocks purified human ALDH1A1 activity. Potency, µM (titrated, usually from 75.3 µM), without a hit: at the top dose activity, negative = inhibition, actives largely listed as inhibitors. Purified ALDH1A1, NADH fluorescence, propionaldehyde substrate. hit rate 7.3% among 220,000. AID 1030;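 note: potency is the fitted concentration of half-maximal effect; plate controls were no enzyme wells and a reference inhibitor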
HPGD inh = HPGD (human) dehydrogenase inhibition. hit rate 4.3% among 150,000. P15428. purified HPGD, NADH fluorescence kinetic, PGE2 substrate. AID 894. Potency, µM, inactives show at the top dose activity change, negative = inhibition, usual class: inhibitors; note: potency is the fitted concentration of half-maximal effect
Target sequence (P15428 whole entry, looked up): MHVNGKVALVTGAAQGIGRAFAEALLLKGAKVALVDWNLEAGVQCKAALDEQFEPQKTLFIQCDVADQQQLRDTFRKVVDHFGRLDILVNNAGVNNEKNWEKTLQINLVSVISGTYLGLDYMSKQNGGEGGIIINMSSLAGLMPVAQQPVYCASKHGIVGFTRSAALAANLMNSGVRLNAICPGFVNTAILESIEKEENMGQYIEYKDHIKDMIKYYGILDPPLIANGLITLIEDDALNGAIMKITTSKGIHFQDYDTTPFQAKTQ
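20 nM HPGD preincubated 15 min at room temperature with compound in 50 mM Tris-HCl pH 8, 0.01% Tween 20. Started with 1 mM NAD+ and 30 uM prostaglandin E2; NADH fluorescence (360/450 nm) read 5 times over 30-s intervals, last minus first.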
PNC inhibitor = inhibitors of perinucleolar compartment assembly; PC3M PTB-GFP, PNC prevalence imaging, 16 h; stronger effect = lower value; activity change (PNC), negative = inhibition, % at 10 µM; hit rate 3.1% among 140,000; AID 2417;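 active = readout at or below -70, meaning at least 70% loss of cells showing the perinucleolar compartment, a nuclear body marking cancer cells; inconclusive = readout between -30 and a set limit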;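 note: plate controls were DMSO wells for no effect and camptothecin positive control wells for full effect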
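PC3M cells stably expressing PTB-GFP, 750–1000 cells/well, treated 16 h at 37 °C with compound (23 nl of library stock), in duplicate. After paraformaldehyde fixation and Hoechst stain, imaged at 20x; PNC prevalence scored by image analysis.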
Starred values were filed as active, the others as inactive; ? = inconclusive; . = no result given; [ ] = another dose, or the depositor's remark. Unless noted, calls come from the whole dose curve; as a rule, active = well fitted inhibition curve with a large enough effect (not every such curve was filed as active); inconclusive = small, poorly fitted or top-dose-only effect, or another doubt; inactive = no such curve, though single readings can be large or run the other way. Unless noted, % is set by controls: 0 for no effect and ±100 for the full control effect.

SMILES	ALDH1A1 inh	HPGD inh	PNC inhibitor
FC(F)(F)c1ccc(Cl)cc1	0.2%	-3.0%	.
CC1(C)C2C[C@@H](O)[C@]3(C)C(CC[C@@]4(C)[C@H](c5ccoc5)C[C@H]5O[C@]543)[C@@]2(C)[C@@H](O)C[C@H]1O (some centres not stated)	-4.5%	-8.0%	.
O=C(c1cc(C(=O)NCc2ccccc2)c(=O)n(Cc2ccccc2)c1)c1cc(Cl)ccc1O	?	15.8µM*	?
CC/C(=N\Nc1ccccc1)c1c(O)[nH]c(=O)[nH]c1=O	-0.9%	.	.
COc1ccc(O)c(CN2CCCC(C(=O)c3sccc3C)C2)c1 (configuration not stated)	12.6µM*	.	.
COc1cccc(C(C#N)N2CCCCC2)c1O (configuration not stated)	7.5%	2.24µM*	-12.8
Oc1cc(O)c2c(c1)OC(c1cc(O)c(O)c(O)c1)C(O)C2 (configuration not stated)	?	15.8µM*	.
COc1c(C(C)(C)C)cc([N+](=O)[O-])c(C)c1[N+](=O)[O-]	?	-7.7%	.
C=CCn1c(O)c(C(C)=NCCO)c(=O)[nH]c1=O	15.6%	-6.3%	-14.5
COC(=O)c1ccccc1N=Cc1c(O)[nH]c(=S)[nH]c1=O	-8.4%	.	.
Cc1ccc2c(c1)C1CN(C)CCC1N2C(=O)COc1ccc(S(=O)(=O)N2CCOCC2)cc1 (configuration not stated)	8.5%	-1.0%	20.2
CCN(CC)C(=O)c1ccc(N2C(=O)C3CC=C(Cl)CC3C2=O)cc1 (configuration not stated)	-6.0%	12.6µM*	-85.6*
O=C(CN1CCCCC1)c1ccccc1F	3.1%	.	.
C[C@H](N)[C@H](O)c1ccc(O)c(O)c1	0.4%[20.9 µM]	-10.8%	.
Cc1ccccc1O	2.4%	-0.3%	.
CC(C)N1C(=O)c2ccccc2NS1(=O)=O	-7.7%	-20.6%	.
C=CCn1c(O)c(C(CC)=Nc2cc(OC)ccc2OC)c(=O)[nH]c1=O	?	-28.9%	30.8
CCCOC(=O)c1ccccc1C(=O)OCCC	?	-7.8%	.
C[C@]1(C(=O)O)CCC[C@]2(C)c3cc(O)ccc3CC[C@@H]12	2.1%	-13.4%	.
COc1ccccc1C1=NCc2nnc(C)n2-c2ccc(Cl)cc21	12.9%	28.2µM*	8.7
Cc1noc(C)c1C(=O)N1CCC2(CCCN(CC(C)C)C2)CC1	8.8%	-5.6%	.
Cc1ccc(S(=O)(=O)NCC2CCC(C(=O)NCCCN3CCOCC3)CC2)cc1 (configuration not stated)	22.4µM*	5.4%	51.5
CCN1C[C@]2(C)CC[C@H](OC)[C@@]34[C@H]1C1(OCO[C@@]15C[C@H](OC)C1C[C@]3(O)C5[C@H]1OC)[C@@H](O)[C@H]24	2.4%	1.5%	.
COc1cccc(N=Nc2c(O)[nH]c(=S)[nH]c2=O)c1	25.1µM*	.	.
CC1CN=C(Nc2ccc(N(C)C)cc2)S1 (configuration not stated)	2.9%	.	1.0
SMILES	ALDH1A1 inh	HPGD inh	PNC inhibitor
N#C/C(N)=C(/N)C#N	-1.5%	-11.0%	.
CCCCCCCCCCCCCCCCOC[C@@H](O)COP(=O)([O-])OCC[N+](C)(C)C	5.5%	-9.2%	.
CN1CCN(S(=O)(=O)c2cnc(Cl)c(Br)c2)CC1	2.51µM*	-2.4%	-20.7
CC12CC(c3ccccc3O1)C(C(=O)OCc1ccccc1)C(=O)N2 (configuration not stated)	0.6%	-6.4%	-118.9*
CC1(C)CN=C(Nc2ccc(F)c(F)c2)S1	-4.3%	25.1µM*	6.4
CN1CCN(Cc2nnc3n2-c2ccc(Cl)cc2C(c2ccccc2)=NC3)CC1	-7.7%	-19.9%	-23.0
CCOC(=O)CC1=C(C(=O)OCC)C2(C(=O)N1CC(=O)OC)C(C#N)=C(N)Oc1ccccc12 (configuration not stated)	1.12µM*	-8.5%	?
CC(=O)NC(Cc1ccc(N(CCCl)CCCl)cc1)C(=O)O (configuration not stated)	2.9%	-12.2%	212.5
CCN1CCN(Cc2ccc(C)cc2)CC1	?	-6.8%	-9.2
Cc1ccc(N2C(=O)NC(=O)/C(=C\c3cccn3C(C)(C)C)C2=O)cc1	0.562µM*	.	.
C=CCn1c(O)c(C(=O)CCCCCC)c(=O)[nH]c1=O	?	-14.1%	11.5
O=C(O)CCn1cc(C=C2C(=O)NC(=S)NC2=O)c(-c2cccc(Cl)c2)n1	3.55µM*	.	.
O=C1CN=C(c2ccccc2F)c2cc(Cl)ccc2N1	-2.2%	-15.5%	3.6
C=CCn1c(O)c(C=Nc2ccc(N(CC)CC)cc2)c(=O)[nH]c1=O	4.8%	-20.8%	3.4
BrC(Br)Br	0.7%	-1.8%	.
CC(C)OC(=O)Nc1cccc(Cl)c1	-1.2%	12.6µM*	.
CCN(CC)c1ccc(/C=C2/C(=O)NC(=O)N(CC3CCCO3)C2=O)cc1 (configuration not stated)	0.631µM*	35.5µM*	59.5
CC(C)CC(=O)C[C@H](O)C(Cl)(Cl)Cl	8.2%[13.5 µM]	-11.8%	.
C[C@]12CC[C@H]3[C@@H](CCC4C[C@H](O)CC[C@@]43C)[C@@H]1CC[C@@H]2O (some centres not stated)	5.4%	-9.8%	.
C[C@]12CC[C@H]3C(=CCc4cc(O)ccc43)[C@@H]1CCC2=O	?	-1.4%	5.7
CCOc1cc(C=C2C(=O)NC(=O)NC2=O)cc([N+](=O)[O-])c1O	28.2µM*	.	.
Cc1nnc2n1-c1ccc(Cl)cc1C(c1ccccc1)=NC2	6.9%	15.8µM*	.
NC(N)=NOCCC(N)C(=O)O (configuration not stated)	-2.5%	-18.2%	.
c1ccc2ncccc2c1	.	-7.4%	.
CCCCCC[C@H]1C(=O)O[C@H](C)[C@H](NC(=O)c2cccc(NC=O)c2O)C(=O)O[C@@H](C)[C@H]1OC(=O)CC(C)C	-14.1%[20.9 µM]	?	.
SMILES	ALDH1A1 inh	HPGD inh	PNC inhibitor
O=C(N[C@H]1CN2CCC1CC2)c1ccc(Cl)cc1	6.4%	-4.6%	.
CCOc1ccc(/C=C2/C(=O)NC(=O)N(CCc3ccc(F)cc3)C2=O)cc1	1.41µM*	10µM*	?
O=C(Cc1ccc(Cl)c(Cl)c1)N1CCCC[C@H]1CN1CCCC1	5.5%	-7.6%	.
Oc1cc(Cl)c(Cl)c(Cl)c1Cl	0.5%	?	.
C[C@@]12CC[C@H](O)C[C@@H]1CC[C@H]1[C@@H]2C[C@@H](O)[C@]2(C)[C@@H](C3=CC(=O)OC3)CC[C@]12O	-3.2%[20.9 µM]	-5.9%	.
ClCc1ccccc1	-2.5%	-5.5%	.
CNC(C)[C@H](O)c1ccccc1 (some centres not stated)	7.0%	-2.4%	.
COc1cccc(-c2cc(C(F)(F)F)n3nc(C(=O)N4CCC5(CC4)OCCO5)cc3n2)c1	12.6µM*	11.2µM*	-18.9
Oc1cc(Cl)cc(Cl)c1	13.9%	-8.5%	.
CN1C2CCC1CC(OC(=O)C1CCC(C(=O)OC3CC4CCC(C3)N4C)(c3ccccc3)c3ccccc31)C2 (configuration not stated)	-2.2%	-4.3%	.
[O]=[Cd]	0.1%	-1.7%	.
Cc1cc(N)n(C2CCN(C)CC2)n1	-3.5%	2.1%	-0.6
CC(=O)Nc1ccccc1C(=O)OCC(=O)c1ccc2c(c1)OCCO2	-5.9%	.	2.6
